CaV13 FRET inh = Disruptors of the CACNA1D IQ motif to Ca2+-dependent inactivation inhibitor domain association, primary screening, Förster resonance energy transfer in intact living …. HEK cells, CFP/YFP FRET ICDI-IQ, plate reader, 10 min; percent FRET-ratio fall versus neutral wells. inhibition, % at 12.3 µM. hit rate 0.098% among 340,000;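 active means mean replicate inhibition of at least 30% and at least 1% of replicates passing that level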;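 further: 0% = median of the neutral control wells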
IDE inh = cellular human IDE inhibition | HEK cells, FAbetaB cleavage, fluorescence polarization | inhibition, % at 5.59 µM | hit rate 0.41% among 320,000;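 active means percent inhibition above the average of all tested compounds plus 3 SD, set per screening campaign, cut at about 16% in these data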;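 further: IDE supplied by intact live HEK cells; FP after avidin binding of uncleaved biotin substrate so inhibition keeps polarization high; 0% = DMSO wells and 100% = 60 µM reference IDE inhibitor Ii1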
IDE act = IDE (human) activation, cell-based; P14735; HEK cells, FAbeta-B cleavage, fluorescence polarization; 0% vehicle, 100% cell-free pure enzyme wells; activation, % at 5.96 µM; hit rate 0.073% among 340,000; AID 493087;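 active means activation above the mean of all tested compounds plus 3 SD, set per screening campaign, cut at about 17% in these data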
PfM18AAP inh = blocks P. falciparum M18 aspartyl aminopeptidase. recombinant PfM18AAP, H-Glu-NHMec fluorogenic cleavage. inhibition, % at 7.35 µM. hit rate 1.2% among 290,000. AID 1822;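 active means inhibition above the campaign mean inhibition over all tested compounds plus 3 SD, cut at about 28% in these data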;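 further: 0% = plate median of test compound wells and 100% = 2 mM ZnCl2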
ALR inh = inhibitors of human sulfhydryl oxidase ALR. P55789. purified ALR, DTT oxidation, H2O2 HRP-luminol luminescence. inhibition, % (concentration not given with the values). hit rate 3.8% among 290,000. AID 485317;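 active means mean replicate inhibition above about 79%, with every replicate also reaching it, limit read from the data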
Target sequence (P55789 whole entry, looked up): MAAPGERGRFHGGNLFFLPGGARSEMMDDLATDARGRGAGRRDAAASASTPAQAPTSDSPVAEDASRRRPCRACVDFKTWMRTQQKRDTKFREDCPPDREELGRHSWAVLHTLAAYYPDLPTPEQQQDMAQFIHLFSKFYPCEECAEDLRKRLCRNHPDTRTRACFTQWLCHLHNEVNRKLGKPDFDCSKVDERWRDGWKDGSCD
PolyA inhibitor = yeast polyadenylation inhibition. AID 1875. hit rate 0.02% among 300,000. activity score, % at 12 µM. S. cerevisiae SKY197-pL101 polyadenylation reporter, beta-gal luminescence; efflux-impaired pdr1/pdr3 knockout yeast; score 100 = 6 SD above DMSO;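 active means lowest replicate activity score at least 50, where 100 means six control SD above control mean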;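 further: yeast exposed to compound for 9 h at 30 °C; higher score means more reporter readthrough which indicates perturbed polyadenylation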
The depositor's hits bear a star. An excerpt weighted towards active compounds, which were near 4.1% of everything screened.

What do the screens show for `NNC(=O)CNC(c1ccccc1)c1cc(Br)ccc1N` (stereo not drawn)?
CaV13 FRET inh: -5; IDE inh: 0; IDE act: 4; PfM18AAP inh: 4; ALR inh: 19; PolyA inhibitor: 7

How did Cc1oc(-c2ccccc2)nc1CSc1nc2c(c(=O)[nH]1)CCC2 do in these assays?
CaV13 FRET inh: -8; IDE inh: 6; IDE act: 3; PfM18AAP inh: -7; PolyA inhibitor: -3

How did CN1C(=O)/C(=C/c2cn(CC(=O)NCc3ccco3)c3ccccc23)NC1=S do in these assays?
CaV13 FRET inh: -20; IDE inh: 16; PfM18AAP inh: 12; ALR inh: 97*; PolyA inhibitor: -17

How did CN(C)CC1CCCCC1OC(=O)/C=C/c1ccc(Cl)cc1Cl (stereo not drawn) do in these assays?
CaV13 FRET inh: -2; IDE inh: 3; IDE act: 6; PfM18AAP inh: 1; ALR inh: -22; PolyA inhibitor: -8

Results for O=C(NCc1ccco1)c1ccccc1NS(=O)(=O)c1ccc(Cl)s1 ?
CaV13 FRET inh: -5; IDE inh: 2; IDE act: -1; PfM18AAP inh: 2; ALR inh: 95*; PolyA inhibitor: 1

Results for CCOC(=O)c1sc(-c2ccccc2)cc1N ?
CaV13 FRET inh: -3; IDE inh: -2; IDE act: 3; PfM18AAP inh: 0; ALR inh: 0; PolyA inhibitor: -21

Results for C(=C1/CCCC2=C1Nc1ncnn1C2c1ccccc1)/c1ccccc1 (stereo not drawn) ?
IDE inh: 7; PfM18AAP inh: -3; ALR inh: 91*; PolyA inhibitor: -2

How did C[C@H](N)c1nnc(SCc2ccc(Cl)cc2Cl)o1 do in these assays?
CaV13 FRET inh: -5; IDE inh: -3; IDE act: 1; PfM18AAP inh: -4; ALR inh: 99*; PolyA inhibitor: -18

Results for CCOc1ccccc1N=c1oc2cc(O)ccc2cc1C(=O)NCC1CCCO1 (stereo not drawn) ?
CaV13 FRET inh: 33*; IDE inh: 5; IDE act: 7; PfM18AAP inh: -2; ALR inh: 98*; PolyA inhibitor: -26

Results for O=C(O)C(Cc1c[nH]c2ccccc12)NS(=O)(=O)c1ccc(Cl)c(C(F)(F)F)c1 (stereo not drawn) ?
CaV13 FRET inh: -3; IDE inh: 1; IDE act: 3; PfM18AAP inh: -1; ALR inh: 62; PolyA inhibitor: -8

What do the screens show for `COc1ccc(-n2c(SCC(=O)Nc3ccccc3)nc(O)cc2=O)cc1`?
CaV13 FRET inh: -5; IDE inh: -2; IDE act: -2; PfM18AAP inh: 2; ALR inh: 88*; PolyA inhibitor: -13

Results for CCCC1CC(C)(/C(C)=N\NC(N)=S)OC1=O (stereo not drawn) ?
CaV13 FRET inh: 4; IDE inh: 0; IDE act: 2; PfM18AAP inh: 28*; ALR inh: 4; PolyA inhibitor: 13

Results for Cc1nc2ccc(NC(=O)Cc3ccc4c(c3)OCCO4)cc2s1 ?
CaV13 FRET inh: -2; IDE inh: -1; IDE act: 6; PfM18AAP inh: 2; ALR inh: -10; PolyA inhibitor: 84*

How did COc1ccc(C2CC(c3ccccc3)=NN2c2ccc(C(N)=O)cc2)cc1 (stereo not drawn) do in these assays?
CaV13 FRET inh: 83*; IDE inh: 1; IDE act: 3; PfM18AAP inh: -1; ALR inh: 12; PolyA inhibitor: 9

What do the screens show for `CCOC(=O)C1(CCc2ccccc2)CCN(C(=O)Cc2nonc2C)CC1`?
CaV13 FRET inh: -6; IDE inh: 3; IDE act: 0; PfM18AAP inh: 2; ALR inh: 100*; PolyA inhibitor: 6

How did CCN(CC)c1ccc2ccc(=O)oc2c1 do in these assays?
CaV13 FRET inh: inconclusive; IDE inh: 4; PfM18AAP inh: 1; ALR inh: 98*; PolyA inhibitor: -4

Results for O=C1C[C@@H](c2ccc(O)cc2)Oc2cc(O)cc(O)c21 ?
CaV13 FRET inh: -9; IDE inh: 4; IDE act: -4; PfM18AAP inh: 4; ALR inh: 100*; PolyA inhibitor: 0

How did N/C(Cn1cncn1)=N\NC(=O)c1ccc(Cl)cc1Cl do in these assays?
CaV13 FRET inh: 2; IDE inh: -2; IDE act: 3; PfM18AAP inh: 10; ALR inh: -7; PolyA inhibitor: 15

How did O=C(Cc1ccc(Cl)cc1Cl)Nc1cccc(S(=O)(=O)Nc2ccccc2F)c1 do in these assays?
CaV13 FRET inh: -3; IDE inh: 0; IDE act: -10; PfM18AAP inh: 29*; ALR inh: -7; PolyA inhibitor: 0

How did CN(CC(=O)Nc1ccc(F)cc1)C(=O)CSc1nccn1C do in these assays?
CaV13 FRET inh: -2; IDE inh: 3; IDE act: 4; ALR inh: -4; PolyA inhibitor: 13

How did COc1ccc(NCN2C(=O)CCC2=O)cc1 do in these assays?
IDE inh: 8; IDE act: 3; PfM18AAP inh: 6; ALR inh: 17; PolyA inhibitor: 13

How did O=C(CSCCO)Nc1cccc([N+](=O)[O-])c1 do in these assays?
CaV13 FRET inh: -5; IDE inh: 1; IDE act: -4; PfM18AAP inh: -11; ALR inh: -4; PolyA inhibitor: 11

How did CCOC(=O)c1sc(N2C(=O)C(O)=C(C(=O)c3ccco3)C2c2ccccc2)nc1C (stereo not drawn) do in these assays?
PfM18AAP inh: 19

How did CC(=O)c1ccccc1NCC(=O)Nc1ccc(C)cc1 do in these assays?
CaV13 FRET inh: -9; IDE inh: 2; IDE act: 1; PfM18AAP inh: -14; ALR inh: 45; PolyA inhibitor: -4

What do the screens show for `COC(=O)c1ccccc1NC(=O)Oc1ccc(C(C)C)cc1`?
CaV13 FRET inh: -7; IDE inh: 10; IDE act: -1; PfM18AAP inh: 0; ALR inh: 92*; PolyA inhibitor: -6
